Kir21 block = inhibitors of mouse Kir2.1 inward-rectifier potassium channel. P35561. HEK293-Kir2.1, FluxOR thallium flux fluorescence; hits give low values. B-score at 10 µM. hit rate 0.85% among 310,000. AID 1672;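 active means fluorescence ratio B-score at or below minus 3 SD of library scores, with starting-brightness B-score within 2 SD, cut at about -4.2 in these data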;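 further: channel flux triggered by added potassium and thallium sulfate stimulus; B-score of peak minus minimum fluorescence over baseline after thallium stimulus; more negative B-score means stronger Kir2.1 block with less thallium influx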
KCNK3 block = human KCNK3 channel inhibition, primary screen; O14649; CHO-KCNK3 thallium flux, FluxOR fluorescence; hits give low values; B-score at 10 µM; hit rate 0.84% among 340,000;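 active means B-score under library mean minus 4 SD, starting fluorescence ratio at most library mean plus 5 SD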;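 further: more negative B-score means stronger inhibition of thallium flux through KCNK3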
KCNK9 inh = inhibitors of human KCNK9 two-pore domain potassium channel; hit rate 1.2% among 310,000; AID 488922; HEK293 KCNK9, FluxOR thallium flux fluorescence; hits give low values; B-score at 10 µM; Q9NPC2;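 active means ratio B-score over 3 SD below the library mean, with starting fluorescence within 5 SD of its mean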;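 further: negative B-score means less thallium flux so channel inhibition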
ANO1 block = inhibitors of mouse TMEM16A calcium-activated chloride channel; hit rate 1.2% among 310,000; normalized B-score (activity score, 25-100; higher = stronger inhibition) at 10 µM; HEK293 TMEM16A/YFP iodide influx fluorescence, ionomycin;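 active means ratio plate-corrected score three or more library SD toward inhibition, starting fluorescence score within five deviations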;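 further: score derived from kinetic fluorescence span divided by baseline fluorescence per well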
TMEM16A act = activators or potentiators of mouse TMEM16A chloride channel | Q8BHY3 | AID 623877 | B-score at 10 µM | hit rate 0.3% among 340,000 | HEK293 TMEM16A/YFP-H148Q/I152L, iodide quench fluorescence; hits give low values;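 active means fluorescence-ratio B-score plate-corrected deviation score at least 3 library SD below zero, with starting fluorescence score within 5 deviations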;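 further: channel opened by trigger with iodide after compound preincubation; score built on the fluorescence ratio of max minus min over baseline; more negative score means more quench and so TMEM16A activation or potentiation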
TMEM16A reconf = re-confirmation of mouse TMEM16A chloride channel inhibitors; hit rate 39% among 2,300; shares compounds with ANO1 block; inhibition, % at 10 µM; HEK293 TMEM16A/YFP-H148Q, iodide quench fluorescence; ionomycin added to raise cell calcium;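 active means mean duplicate percent inhibition, scaled so buffer wells are 0 and the reference blocker 100, over three buffer SD above buffer mean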
HEK293 Ca mobil = counter-screen for TMEM16A inhibitors: effect on calcium mobilization. shares compounds with ANO1 block. TMEM16A/YFP HEK293, Fluo4 calcium mobilization. AID 652231. hit rate 2% among 2,300. calcium response (% of ionomycin), % at 10 µM;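 active means duplicate-averaged calcium signal over 20% of the ionomycin maximum, relative to buffer baseline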;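 further: each well's signal is peak minus trough fluorescence divided by its pre-addition baseline; 0% = buffer wells and 100% = ionomycin wells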
Parental YFP cnt = counter-screen for TMEM16A inhibitors: effect in parental YFP-HEK293 cells. shares compounds with ANO1 block. iodide YFP quench, ionomycin. YFP ratio F(max-min)/F0 at 10 µM. 2,300 tested, under 10 active;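 active means yellow fluorescent protein signal ratio exceeding the buffer control mean by over 5 SD of those controls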;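 further: ratio is mean of duplicate wells from kinetic YFP trace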
ClC-1 rat inh = blocks the rat ClC-1 voltage-dependent chloride channel | CHO ClC-1-YFP, iodide influx fluorescence quench; iodide control reads 0, buffer control 100 | AID 652236 | shares compounds with ANO1 block | ratio percent, % at 10 µM | 2,300 tested, under 10 active;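 active means duplicate-mean ratio percent above the mean of iodide-only control wells, which defines zero, plus 5 of their SD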;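 further: higher percent means stronger block of ClC-1 iodide influx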
KCNK3 inh conf = human KCNK3 channel inhibition, confirmation assay. hit rate 99% among 2,400. CHO-KCNK3 thallium flux, FluxOR fluorescence; 0% buffer, 100% carvedilol maximal block. shares compounds with KCNK3 block. ratio percent of control, % at 10 µM;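 active means ratio percent of control, averaged over triplicates, above buffer control mean plus 5 SD, cut at about 64% in these data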;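 further: ratio is the fluorescence rise from min to max over baseline after thallium stimulus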
KCNK3 noninduced = counter-screen for KCNK3 inhibitors: effect in non-induced cells; shares compounds with KCNK3 block; non-induced KCNK3 parental cells, FluxOR thallium flux; hits give low values; thallium flux ratio (lower = more inhibition) at 10 µM; hit rate 40% among 2,400; AID 651747;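 active means thallium flux ratio, averaged over three wells, more than 5 SD below the buffer control mean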;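 further: host cells are CHO cells without KCNK3 induction; ratio is peak minus trough fluorescence over baseline then normalized to buffer controls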
* hit, by the source's call; i = inactive; . = no result given. The list is not random: actives were taken first. Their share in the collection is about 3.5%.

SMILES | Kir21 block | KCNK3 block | KCNK9 inh | ANO1 block | TMEM16A act | TMEM16A reconf | HEK293 Ca mobil | Parental YFP cnt | ClC-1 rat inh | KCNK3 inh conf | KCNK3 noninduced
COc1cc(Cl)c(C)cc1NC(=O)CN(C)Cc1cccc(OC)c1OC | -2.9 | -13* | i | 25* | i | 20%* | i | -1 | -4 | 99* | i
COc1ccc(OC)c(Nc2nc(NCc3ccco3)c3ccccc3n2)c1 | -0.12 | -17* | i | i | i | . | . | . | . | 134* | 0.15*
CCCNS(=O)(=O)c1ccc(OC)c(Cl)c1Cl | 0.05 | i | i | i | i | . | . | . | . | . | .
O=C(Cn1nc(-c2ccccc2)nc1-c1ccccc1)OC1CCCCC1 | -0.25 | -10* | i | 100* | i | i | i | -1 | -10 | 104* | i
Cc1ccc2[nH]c3c(N4CCCCCC4)ncnc3c2c1 | -2 | . | i | . | . | . | . | . | . | . | .
COc1ccc(C(=O)C2CCCN(S(=O)(=O)c3ccc(C(C)=O)cc3)C2)c(C)c1 (stereo not drawn) | 0.19 | -10* | i | 25* | i | 30%* | i | -0.89 | -23 | 120* | 0.15*
CCc1nnc(NS(=O)(=O)c2ccc(NC(=S)NC(=O)/C=C/c3ccccc3)cc2)s1 | 0.68 | i | i | i | i | . | . | . | . | . | .
O=C(CNc1ccccc1)N/N=C/c1ccc2c(c1)OCCO2 | -0.16 | i | i | i | i | . | . | . | . | . | .
COc1ccc(/C=N/NC(=O)c2cccs2)c2ccccc12 | 3.6 | -11* | i | i | i | . | . | . | . | 115* | 0.15*
CCC(NS(=O)(=O)c1ccc(C)cc1)C(=O)N1CCOCCOCCOCCOCC1 (stereo not drawn) | -2.4 | i | i | i | i | . | . | . | . | . | .
CC(=O)Nc1ccc(Oc2cc(C#N)c(C#N)cc2N2CCCCCC2)cc1 | . | -13* | . | 100* | i | i | i | -1.1 | 4 | 120* | i
CC(Oc1ccc(F)cc1)C(=O)Nc1cc(S(=O)(=O)N2CCCCC2)ccc1N1CCN(C)CC1 (stereo not drawn) | . | i | . | . | i | . | . | . | . | . | .
Cc1cccc(C)c1NC(=O)CSc1ncnc2[nH]ncc12 | . | i | . | . | i | . | . | . | . | . | .
O=C(Nc1cccc(S(=O)(=O)c2cccc(NC(=O)c3ccco3)c2)c1)c1ccco1 | -1.8 | -9.4* | i | 25* | i | 20%* | i | -0.91 | -14 | 136* | 0.14*
CN(c1ccccc1)S(=O)(=O)c1cccc(NC(=O)c2cc(=O)c3ccccc3o2)c1 | -0.23 | -10* | i | i | i | . | . | . | . | 137* | i
Cc1ccc(S(=O)(=O)N(CC(=O)Nc2ccc(C(N)=O)cc2)C(=O)N2CCN(C)CC2)cc1 | 0.81 | i | i | i | i | . | . | . | . | . | .
O=C(Nc1ccccc1Cl)Oc1ccc(-c2ccccc2)cc1 | 1.3 | i | i | i | i | . | . | . | . | . | .
CN1CCN(C(=O)NC2CCCN2S(=O)(=O)c2ccc(Cl)cc2)CC1 (stereo not drawn) | 0.96 | i | i | i | i | i | i | -1 | -2 | . | .
CCOC(=O)c1c(NC(=O)COC(=O)C2CC2C)sc(C)c1C (stereo not drawn) | -0.18 | -10* | -8.1* | 25* | i | i | i | -1.1 | -5 | 110* | i
c1ccc(Oc2cccc(OCCCCSc3ncccn3)c2)cc1 | -0.17 | -11* | i | 100* | i | i | i | -1.4 | -4 | 89* | 0.15*
CCN(C(=O)C1CCCN1S(=O)(=O)c1ccc2c(c1)n(C)c(=O)c(=O)n2C)c1ccccc1 (stereo not drawn) | 0.81 | i | i | i | i | . | . | . | . | . | .
O=S(=O)(c1ccccc1)N1CCN=C1SCc1c(F)cccc1Cl | -0.23 | -11* | i | 100* | i | i | i | -1 | -4 | 121* | 0.14*
O=C(/C=C\Nc1ccccc1Br)c1ccc2c(c1)OCO2 | -2.8 | -12* | i | i | i | . | . | . | . | 118* | i
COc1cc(C[C@@H](C)[C@@H](C)Cc2ccc(O)c(OC)c2)ccc1O | . | i | . | . | i | . | . | . | . | . | .
O=C(CNC(=O)c1ccccc1)OCCOc1cccc(Cl)c1 | 0.52 | i | i | i | i | . | . | . | . | . | .
SMILES | Kir21 block | KCNK3 block | KCNK9 inh | ANO1 block | TMEM16A act | TMEM16A reconf | HEK293 Ca mobil | Parental YFP cnt | ClC-1 rat inh | KCNK3 inh conf | KCNK3 noninduced
COc1ccc(OCCSc2nc(C)nc3ccccc23)cc1 | 0.71 | -12* | i | 25* | i | 58%* | i | -1.1 | -13 | 123* | i
C[C@@H]1CC2OC(=O)[C@@]3(C)C(=O)CC[C@@](C)(C23)[C@@]1(O)CCc1ccoc1 (stereo partly drawn) | -0.79 | i | i | i | . | . | . | . | . | . | .
CCC(=O)N(C1=C(NC)C(=O)c2ccccc2C1=O)C(C)C | -0.52 | i | i | i | i | . | . | . | . | . | .
O=S(=O)(c1cc(Br)ccc1Br)N1CCCCCC1 | -0.45 | -11* | i | 25* | i | 21%* | i | -1 | -10 | 129* | 0.14*
CCC(C)NS(=O)(=O)c1ccc(S(=O)(=O)N2CCCC3(CCCCC3)C2)cc1 (stereo not drawn) | -2.4 | -9* | i | 100* | i | 52%* | i | -1.1 | -30 | 118* | 0.14*
COc1ccc(CCN2C(=O)C3C4CC(C5C(C(=O)O)=NOC45)C3C2=O)cc1OC (stereo not drawn) | 0.19 | i | i | i | i | . | . | . | . | . | .
Cc1cccc(OCCCSc2nc3ccccc3[nH]2)c1 | -3.1 | -8.9* | i | 100* | i | 17%* | i | -1.1 | -8 | 126* | 0.12*
COc1nccnc1NS(=O)(=O)c1ccc(NCc2cc(Br)ccc2O)cc1 | -1.4 | i | i | i | i | . | . | . | . | . | .
COCCc1ncc(CN2CCCC(C(=O)Nc3cccc(-c4cccc(C)c4)c3)C2)cn1 (stereo not drawn) | -0.18 | -9* | i | i | i | . | . | . | . | 91* | i
COc1ccc(N=C2SCC(=O)N2CCc2ccc(OC)c(OC)c2)cc1 | -0.83 | i | i | i | i | . | . | . | . | . | .

Source: PubChem
